# Where “and” joins values, the source holds several entries; their conditions need not be identical. Equal values may be shown once. Inconclusive results are not listed. A call without a number means that no potency is given here. Values without a mark were called inactive. Calls of active or inactive are those of the source. Unless noted, calls come from the whole dose curve; as a rule, active = well fitted curve in the direction sought with a large enough effect; inconclusive = small, poorly fitted or top-dose-only effect, or another doubt; inactive = no such curve, though single readings can be large; an effect the other way counts as inactive or inconclusive.
# Assays:
# [1] = molecular target: Cellular tumor antigen p53 (Homo sapiens) (UniProt P04637); experiment: Primary qHTS for small molecule compounds that upregulate eGFP-tagged delta133p53alpha (in N-terminal) cells. (AID 2060322); details: NCI-H358 eGFP-delta133p53alpha fluorescence, 24 h; activation: hits give high values; note: nearly all actives have a fitted effect of over 75% in size; note: potency is the fitted concentration of half-maximal effect; for activation: series mostly up to about 56 µM
# Outline: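 NCI-H358 cells pre-induced 24 h with 10 ng/ml doxycycline to express N-terminal eGFP-delta133p53alpha, then dosed 24 h at 37C without doxycycline; fixed, Hoechst-stained, GFP intensity by laser scanning cytometry, normalized to DMSO (0%) and 57.5 uM 5-azacytidine (100%).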
# [2] = BET inhibitor-based combinations targeting novel dependencies in MECOM-rearranged (r) AML: MV-4-11 cell line (AID 2202233); note: nearly all actives have a fitted effect of over 45% in size; note: potency is the fitted concentration of half-maximal effect
# Outline: (§1)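 Luminescent ATP readout (CellTiter-Glo, 15 min at room temperature) after 48 hr drug exposure gave viability. Dose-response curves, normalized to DMSO and empty-well controls, were summarized as area under the curve and its mean-centred Z-score.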
# [3] = BET inhibitor-based combinations targeting novel dependencies in MECOM-rearranged (r) AML: HNT-34 cell line (AID 2202234); note: nearly all actives have a fitted effect of over 35% in size; note: potency is the fitted concentration of half-maximal effect
# Outline: as §1
# [4] = BET inhibitor-based combinations targeting novel dependencies in MECOM-rearranged (r) AML: UCSD-AML1 cell line (AID 2202235); note: nearly all actives have a fitted effect of over 40% in size; note: potency is the fitted concentration of half-maximal effect
# Outline: as §1
# [5] = BET inhibitor-based combinations targeting novel dependencies in MECOM-rearranged (r) AML: AML-194 cell line (AID 2202237; note: nearly all actives have a fitted effect of over 40% in size; note: potency is the fitted concentration of half-maximal effect)
# Outline: (§2)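 Luminescent ATP readout (CellTiter-Glo) after 48 hr drug exposure gives viability. Curves span 11 concentrations and are normalized to DMSO and empty wells. Activity is reported as area under the curve and its Z-transform within each cell line.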
# [6] = BET inhibitor-based combinations targeting novel dependencies in MECOM-rearranged (r) AML: AML-191 cell line (AID 2202236; note: nearly all actives have a fitted effect of over 35% in size; note: potency is the fitted concentration of half-maximal effect)
# Outline: as §2
# [7] = molecular target: Cellular tumor antigen p53 (Homo sapiens) (UniProt P04637); experiment: Primary qHTS for small molecule compounds that upregulate eGFP-tagged delta133p53alpha (in C-terminal) cells. (AID 2060324); note: potency is the fitted concentration of half-maximal effect
# Outline: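 NCI-H358 cells pre-induced 24 h with 100 ng/ml doxycycline to express delta133p53alpha-eGFP, then dosed in doxycycline-free medium for 24 h at 37C. Fixed, Hoechst-stained; GFP intensity by laser scanning cytometry, normalized to DMSO wells.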
# [8] = molecular target: Aldehyde dehydrogenase, mitochondrial (Homo sapiens) (UniProt P05091); experiment: qHTS for Inhibitors of the Aldehyde Dehydrogenase Family (ALDH2) Validation screens (AID 2061302; active = well fitted inhibition curve with a large enough effect; title and protocol of this record describe different tests; note: potency is the fitted concentration of half-maximal effect)
# [9] = molecular target: Retinaldehyde dehydrogenase 3 (Homo sapiens) (UniProt P47895); experiment: qHTS for Inhibitors of the Aldehyde Dehydrogenase Family (ALDH1A3) Validation screen (AID 2061312); note: nearly all actives have a fitted effect of over 45% in size
# Chain of Cellular tumor antigen p53 (Homo sapiens) (P04637 whole entry, looked up): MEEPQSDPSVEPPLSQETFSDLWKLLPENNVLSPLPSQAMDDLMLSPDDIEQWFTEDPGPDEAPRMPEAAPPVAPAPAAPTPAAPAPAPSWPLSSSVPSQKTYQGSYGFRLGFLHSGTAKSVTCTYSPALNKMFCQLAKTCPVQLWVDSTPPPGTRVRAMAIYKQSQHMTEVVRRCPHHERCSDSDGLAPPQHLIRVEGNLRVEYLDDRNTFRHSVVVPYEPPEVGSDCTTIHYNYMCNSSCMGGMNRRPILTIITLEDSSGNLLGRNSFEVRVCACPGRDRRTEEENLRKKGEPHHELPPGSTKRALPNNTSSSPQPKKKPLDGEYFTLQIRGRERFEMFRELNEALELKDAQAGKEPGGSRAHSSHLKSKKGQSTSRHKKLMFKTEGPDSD
smiles,measurement,setting,value
NS(=O)(=O)c1cc2c(cc1Cl)NC(C(Cl)Cl)NS2(=O)=O (stereo not drawn),activation,[1],-14.1% and -9.47%
same,Potency,[2],inactive
same,Potency,[3],inactive
same,Potency,[4],inactive
same,Potency,[5],inactive
COc1ccc(CC2SC(=O)NC2=O)cc1C(=O)NCc1ccc(C(F)(F)F)cc1 (stereo not drawn),activation,[1],-5.55%
same,Potency,[4],inactive
same,Potency,[6],inactive
same,Potency,[5],inactive
O=C(Nc1ccccc1Br)N[C@@H]1CCN(c2ccc(C(F)(F)F)cn2)C1,activation,[1],10.1%
same,Potency,[2],inactive
same,Potency,[4],inactive
same,Potency,[6],inactive
same,Potency,[5],inactive
CCn1c(-c2nonc2N)nc2c(C#CC(C)(C)O)ncc(OC[C@H]3CCCNC3)c21,activation,[1],-17.2%
same,Potency,[2],18.6 µM (active)
same,Potency,[3],16.6 µM (active)
same,Potency,[5],20.9 µM (active)
C[N+](C)([O-])CCNc1ccc(NCC[N+](C)(C)[O-])c2c1C(=O)c1c(O)ccc(O)c1C2=O,activation,[1],9.32%
same,Potency,[2],0.468 µM (active)
same,Potency,[4],9.34 µM (active)
CCOC(CN1C(=O)[C@](CC(=O)Nc2ccc(C)cc2)(NC(=O)Nc2ccc(C)cc2)c2ccccc21)OCC,activation,[1],0.237%
same,Potency,[2],23.5 µM (active)
same,Potency,[4],inactive
O=C(/C=C/N1C[C@H]2C[C@@H]1CN2c1ccccn1)c1ccccc1O,activation,[1],21.2%
same,Potency,[4],inactive
same,Potency,[6],inactive
same,Potency,[5],inactive
Cc1ccc(NC(=O)c2ccc(CN3CCN(C)CC3)cc2)cc1Nc1nc(-c2cccnc2)cs1,activation,[1],4.59%
same,Potency,[3],5.25 µM (active)
same,Potency,[4],inactive
COc1ccc([C@@H]2CNC(=O)C2)cc1OC1CCCC1,activation,[1],7.46%
same,Potency,[2],inactive
same,Potency,[3],inactive
same,Potency,[4],inactive
same,Potency,[6],inactive
same,Potency,[5],inactive
Clc1ccc(COC(Cn2ccnc2)c2ccc(Cl)cc2Cl)c(Cl)c1 (stereo not drawn),activation,[1],-18.8%
same,Potency,[3],16.6 µM (active)
same,Potency,[4],inactive
same,Potency,[5],26.3 µM (active)
COc1c(N2CCNC(C)C2)c(F)cc2c(=O)c(C(=O)O)cn(C3CC3)c12 (stereo not drawn),activation,[1],12.6% and 24.5%
same,Potency,[2],inactive
same,Potency,[3],inactive
same,Potency,[4],inactive
same,Potency,[6],inactive
same,Potency,[5],inactive
CN[C@@H](C)C(=O)N[C@H]1CCCC[C@H]2CC[C@@H](C(=O)N[C@@H](c3ccccc3)c3cn(CCCCc4ccc(CCCCn5cc([C@@H](NC(=O)[C@@H]6CC[C@@H]7CCCC[C@H](NC(=O)[C@H](C)NC)C(=O)N76)c6ccccc6)nn5)cc4)nn3)N2C1=O,activation,[1],16.4%
same,Potency,[3],inactive
same,Potency,[4],0.0037 µM (active)
CC[C@H](C)n1cc(C)c2c(C(=O)NCc3c(C)cc(C)[nH]c3=O)cc(-c3ccc(N4CCNCC4)nc3)cc21,activation,[1],-13%
same,Potency,[2],18.6 µM (active)
same,Potency,[5],inactive
O=C(NCCCNc1nc(Nc2cccc(NC(=O)N3CCCC3)c2)ncc1I)c1cccs1,activation,[1],9.72%
same,Potency,[2],0.662 µM (active)
same,Potency,[4],5.25 µM (active)
Nc1nc(N)c2nc(-c3cccc(O)c3)c(-c3cccc(O)c3)nc2n1,Potency,[1],24.3 µM (active)
same,Potency,[3],inactive
same,Potency,[4],inactive
same,Potency,[6],18.6 µM (active)
O=C1C(SCCO)=C(SCCO)C(=O)c2ccccc21,Potency,[7],8.49 µM (active)
same,Potency,[8],2.24 µM (active)
same,Potency,[9],inactive

# — PubChem BioAssay (NCATS)
